Hits are enriched below; roughly 6% of the tested compounds scored in any of these assays.
D1 antag: antagonists of human D1 dopamine receptor; HEK293 TREx D1 cells, calcium flux, dopamine EC80; active compounds read low; activity change, negative = inhibition, % at 10 µM; actives 3.2% (n = 360,000); in the data active = activity change below about -30%
Target sequence (P21728 whole entry, looked up): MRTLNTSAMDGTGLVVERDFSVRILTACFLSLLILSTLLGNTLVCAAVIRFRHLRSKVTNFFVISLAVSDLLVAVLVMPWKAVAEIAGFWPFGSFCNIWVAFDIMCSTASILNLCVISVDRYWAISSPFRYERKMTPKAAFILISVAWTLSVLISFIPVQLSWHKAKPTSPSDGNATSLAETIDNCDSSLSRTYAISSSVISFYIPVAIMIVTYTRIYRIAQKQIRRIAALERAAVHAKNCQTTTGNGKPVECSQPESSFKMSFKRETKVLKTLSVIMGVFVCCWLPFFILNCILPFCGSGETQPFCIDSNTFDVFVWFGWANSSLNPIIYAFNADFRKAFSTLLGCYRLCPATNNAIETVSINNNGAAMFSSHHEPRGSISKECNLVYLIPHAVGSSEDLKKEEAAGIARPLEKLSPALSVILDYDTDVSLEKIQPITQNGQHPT
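After overnight tetracycline induction at 30 C, force-coupled D1 HEK293 cells took up a no-wash calcium dye at room temperature. Compounds were added and monitored 180 s, and the response to EC80 dopamine was then recorded.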
DRD3 agonist: agonists of human D3 dopamine receptor; max activation, %; D3R DiscoveRx beta-arrestin cells, luminescence, 90 min; P35462; actives 0.58% (n = 410,000); in the data active = max activation above about 30%
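Agonist mode: compounds and dopamine controls were applied to plated cells for 90 min at 37 degrees C after an overnight attachment at 1500 cells/well. Luminescent read-out followed 30 - 60 minutes at room temperature with DiscoveRx detection reagent.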
D1 PAM: potentiators of human D1 dopamine receptor; actives 0.036% (n = 360,000); P21728; HEK293 TREx D1 cells, calcium flux, dopamine EC20 potentiation; potentiation, % at 10 µM; in the data active = potentiation above about 30%
DRD3 antagonist: blocks the human D3 dopamine receptor. P35462. actives 2.5% (n = 360,000). D3R cells, DiscoveRx beta-arrestin luminescence, antagonist mode; active compounds read low. max response, negative = inhibition, %; in the data active = max response below about -50%; inconclusive = no clear call, values can overlap the other calls
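Cells expressing the human receptor were seeded at 1500 cells/well, incubated overnight at 37 degrees C in 5% CO2, then exposed to library compounds with dopamine controls for 90 minutes at 37 degrees C before luminescent detection.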
D1 agonist: agonists of human D1 dopamine receptor; actives 1% (n = 360,000); P21728; HEK293 T-REx D1 cells, calcium flux, agonist mode; activation, % at 2 µM; AID 504660; in the data active = activation above about 30%
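Tetracycline-induced HEK293 TREx D1 cells, force-coupled to calcium signalling, were dye-loaded with a no-wash calcium kit. Compound was pin-added after a 10 s baseline. Fluorescence was read kinetically at 1 cycle/s for 180 s, with calcium rises flagged as agonism.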
Large screens that a line does not name were inactive.

Cc1ccccc1CC(=O)OCC(=O)Nc1ccc(C)c(S(=O)(=O)N2CCCCC2)c1	D1 antag -35, D1 agonist 79 (no result: D1 PAM)
CCCCN(CC)CCNC(=O)CCC(=O)Nc1ccc2nc(N3CCN(C)CC3)cc(C)c2c1	DRD3 antagonist -57
CCc1ccccc1Nc1cc(C(=O)NC2CCC(C)CC2)c2ccccc2n1 (stereo unspecified)	none (no result: DRD3 antagonist)
CCn1c(O)c(N=NC2=NC(=O)CS2)c2ccccc21	DRD3 antagonist -79
Nc1c(NC/C=C\COc2cc(CN3CCCCC3)ccn2)c(=O)c1=O	none (no result: D1 antag, D1 PAM, DRD3 antagonist, D1 agonist)
Cc1ccc(C(=O)CSC2=C(C#N)C(c3ccco3)C3=C(CC(C)(C)CC3=O)N2)cc1 (stereo unspecified)	DRD3 antagonist -59
O=C1CC(=C2c3ccccc3-c3ccccc32)C(=O)N1CCCCN1CCN(c2ccccc2)CC1	DRD3 antagonist -55.0
Cc1cc(-c2ccc(S(=O)(=O)N3CCN(c4ccc(Cl)cc4)CC3)s2)on1	none (no result: DRD3 antagonist)
COc1cc2c(c(NC(C)=O)c1)N(C(C)=O)CCC2	none (no result: D1 antag, D1 PAM, D1 agonist)
CCN1CCc2c(OCc3ccccc3)cccc2C1=O	D1 antag -38
O=C1C(Cl)=C(Nc2ccc(O)cc2)C(=O)c2ccccc21	D1 antag -68, DRD3 antagonist inconclusive
COc1ccccc1Oc1ccc2c(c1)C(=O)N(c1cccc3ncccc13)C2=O	D1 antag -34.5
Cc1ccc(CC2CC(=O)N(CCc3ccc4c(c3)OCO4)C2=O)cc1 (stereo unspecified)	D1 antag -31
Cc1cccc(OCC(=O)Nc2ccc(-c3nc4ccccc4o3)cc2)c1C	none (no result: DRD3 antagonist)
CCCCC(=O)NNC(=S)NC(=O)c1ccc(C)cc1	D1 agonist 60.4
CCOc1cc(/C=N/n2c(C)nc3sc(C)c(C)c3c2=O)ccc1O	none
COc1ccc(-n2ncc(C(=O)NCCc3ccsc3)c2C2CCN(C(=O)OC(C)(C)C)CC2)cc1	none (no result: DRD3 antagonist)
CCS(=O)(=O)N1CCC2(CC1)OC(=O)C(C)=C2C(=O)NCc1ccccc1C	D1 antag -54 (no result: DRD3 antagonist)
COc1ccc(NC(=O)/C(C#N)=C/c2ccc(C)o2)cc1	none (no result: DRD3 antagonist)
CCOC(=O)Cn1c(S(=O)(=O)Cc2cccc(F)c2)nc(-c2ccccc2)c1-c1ccccc1	D1 antag -38
COc1ccccc1OCC(O)Cn1c(=N)n(Cc2ccccc2)c2ccccc21 (stereo unspecified)	D1 antag -62, D1 agonist 47
CCC1(c2ccc(F)cc2)NC(=O)N(CC(=O)NC2CCCCCC2)C1=O (stereo unspecified)	none (no result: D1 antag, D1 PAM, D1 agonist)
COc1ccc(CNc2oc(/C=C/c3cc(OC)c(OC)c(OC)c3)nc2C#N)cc1	D1 agonist 40 (no result: DRD3 antagonist)
Cc1nc(NCCc2ccc(S(N)(=O)=O)cc2)c2c3c(sc2n1)CCC3	DRD3 agonist 35
COCCN(Cc1nc2ccccc2c(=O)[nH]1)C(=O)COc1ccccc1-c1ccccc1	none
COc1cccc(-c2cccc3c2NC(=O)C3(C)Cc2ccccc2F)c1 (stereo unspecified)	none (no result: D1 antag, D1 PAM, D1 agonist)
COCCOC(=O)c1[nH]c2c(c1C)C(=O)CC(c1ccc(F)cc1)C2 (stereo unspecified)	D1 agonist 64
O=C(NCc1ccc2c(c1)OCO2)c1ccc(CS(=O)(=O)c2ccc(Br)cc2)o1	D1 agonist 35.8 (no result: D1 PAM)
CCN(CC)CCNc1nc(C(F)(F)F)nc2c1nnn2Cc1ccccc1	D1 antag -92
C[C@]12CCC(O)CC1CCC1C2CC[C@]2(C)C(c3cc(C(F)(F)F)n[nH]3)CCC12 (stereo partly specified)	D1 agonist 43
CCOc1ccc(NC(=O)CCCc2nnc3n(C)c(=O)c4sccc4n23)cc1	none (no result: DRD3 antagonist)
Cc1c(C(=O)NC2CC2)oc2ccccc12	none
CCN(c1cccc(C)c1)S(=O)(=O)c1c(C)nc2sc(C)cn2c1=O	none (no result: DRD3 antagonist)
CC(=O)c1ccc(-c2csc(N3CCC(C(N)=O)CC3)n2)cc1	none (no result: DRD3 agonist, DRD3 antagonist)
COc1cc(Br)cc(C=Nc2cccc(C(F)(F)F)c2)c1O	DRD3 antagonist -81
CN(C1=NS(=O)(=O)c2ccccc21)c1ccc(OC(=O)c2ccccc2F)cc1	none (no result: D1 antag, D1 PAM, D1 agonist)
COC(=O)c1sccc1NC(=O)Nc1ccccc1OC	D1 antag -80
Cc1nc(SCC(=O)NCc2ccco2)c2c3c(sc2n1)CCCC3	none
CN(C)CCCSc1nc2ccccc2s1	DRD3 antagonist -81.6
CC1CCC(NCCNC(=O)c2ccco2)CC1 (stereo unspecified)	none
O=S(=O)(c1ccc(OCc2nc3ccccc3s2)c(Cl)c1)N1CCOCC1	DRD3 antagonist -76
CCOC(=O)c1c(-c2ccccc2)csc1NC(=O)c1cc(-c2ccccc2OC)on1	none (no result: D1 antag, D1 PAM, D1 agonist)
CC12CCC(=O)N1C(C(=O)OCc1c(Cl)cccc1Cl)CS2 (stereo unspecified)	none
CC(=O)c1ccccc1OC(=O)COc1ccc([N+](=O)[O-])cc1	none
Cc1ccc(C)c(N2CCN(C(=O)c3ccc4nc(-c5ccco5)c(-c5ccco5)nc4c3)CC2)c1	DRD3 agonist 34
CC1CCCC(C)N1C(=O)CN1C(=O)NC2(CCCCCC2)C1=O (stereo unspecified)	none (no result: D1 antag, D1 PAM, D1 agonist)
O=C(CCn1c(=O)oc2ccccc21)N1CCN(c2ccccc2F)CC1	DRD3 agonist 30.6
O=C(CCc1cn(Cc2ccccc2Cl)c2ccccc12)NC1CCCCC1	none (no result: DRD3 antagonist)
CC(C)N1CCC(NC(=O)Nc2ccc3c(c2)OCO3)CC1	none
CCCCN(C(=O)c1cc(S(=O)(=O)N2CCCCCC2)ccc1OC)c1c(N)n(CCC)c(=O)[nH]c1=O	none
COC(=O)c1cc(O)cc(OC)c1C(=O)c1c(O)cc(C)cc1O	DRD3 agonist 30.1
Cn1c(C(=O)NCCCN2CCN(c3ccccc3F)CC2)cc2c(=O)[nH]c3ccccc3c21	D1 antag -40.3
CCN(CC)CCOC(=O)c1ccc(NC(=O)CCCN2C(=O)/C(=C\c3cccs3)SC2=S)cc1	D1 antag -66, DRD3 antagonist -109
CC(CN1CCCCC1)OC(=O)C(C)(c1ccccc1)c1ccccc1 (stereo unspecified)	DRD3 antagonist -53.3
COc1cccc(NC(=O)c2c(-c3ccc(C)cc3)nnc3ccccc23)c1	none (no result: DRD3 antagonist)
O=C(C(Cc1ccccc1)n1cccc1)N1CCN(c2cccc(Cl)c2)CC1 (stereo unspecified)	none (no result: D1 PAM)
N#C/C(=C\c1ccc(-c2ccc(F)cc2F)o1)c1nc2ccccc2[nH]1	D1 agonist 151.3 (no result: DRD3 antagonist)
CCOc1ccc(CNC(=O)COc2cc(=O)n(C)c3ccccc23)cc1	none (no result: DRD3 antagonist)
Cc1ccn2c(=O)cc(COc3ccc(NC(=O)c4ccccc4F)cc3)nc2c1	none (no result: DRD3 antagonist)
Cc1ccc(C(=O)CC(=O)c2cc(Cl)ccc2O)cc1	none (no result: D1 antag)
CC(=O)NC(=S)Nc1cccc([N+](=O)[O-])c1	none (no result: D1 antag)
O=C(CN1CCC(n2nnc3cc(F)ccc32)CC1)NC1CC1	D1 antag -48.6, DRD3 antagonist -56.7
CC(C)c1cccc(C(C)C)c1OCCCCN1CCCC1	DRD3 antagonist -57.6
O=[N+]([O-])c1ccc(N2CCN(Cc3ccccc3)CC2)s1	DRD3 antagonist -65.7
